Assay [1] in a line: growth inhibition of DIPG glioma cells, dose response, cell-based, SU-DIPG-XVII, MIPE5.0, CellTiter-Glo, qHTS (AID 1347060; cut-off not given, nearly all actives have AC50 up to about 26 µM;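 further: cells exposed to compound for 48 hours before viability readout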). As to conditions: SU-DIPG-XVII viability, CellTiter-Glo ATP luminescence. Background: Cellular ATP, detected with luciferase, serves as a proxy for viable cell number.
The nature of assay [2]: growth inhibition of DIPG glioma cells, dose response, cell-based, SU-DIPG-XIII, MIPE4.0, CellTiter-Glo, qHTS (AID 1347061; cut-off not given, nearly all actives have AC50 up to about 37 µM;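 further: cells exposed to compound for 48 hours before readout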). Conditions: SU-DIPG-XIII viability, CellTiter-Glo ATP luminescence.
Assay [3] in a line: growth inhibition of DIPG glioma cells, dose response, cell-based, SU-DIPG-IV, MIPE4.0, CellTiter-Glo, qHTS (AID 1347063; cut-off not given, nearly all actives have AC50 up to about 30 µM;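 further: compound exposure lasted 48 hours before the viability readout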). As to conditions: SU-DIPG-IV viability, CellTiter-Glo ATP luminescence.
The nature of assay [4]: growth inhibition of DIPG glioma cells, dose response, cell-based, SU-DIPG-XIII, MIPE5.0, CellTiter-Glo, qHTS (AID 1347064; cut-off not given, nearly all actives have AC50 up to about 23 µM;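 further: cells exposed to compound for 48 hours before the viability read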). Conditions: SU-DIPG-XIII viability, CellTiter-Glo ATP luminescence.
A short description of assay [5]: viability loss in pontine glioma line – cell-based, SU-DIPG-XXV, MIPE5.0, CellTiter-Glo, qHTS, dose response (AID 1347065; cut-off not given, nearly all actives have AC50 up to about 26 µM;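 further: cells exposed to compound for 48 hours before ATP readout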). Conditions: CellTiter-Glo ATP luminescence.
Assay [6] in a line: SU-DIPG-XXV glioma cell viability, MIPE5.0 library, qHTS (AID 1347068; cut-off not given, nearly all actives have IC50 up to about 30 µM;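 on IC50: cells exposed to compound for 48 hours before viability readout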). Background: Quantitative high-throughput screening tests each substance at several concentrations.
Assay [7] can be described thus: sensitizers of A549 cells to miR-34 induction, primary screen, imaging, A549 dox-inducible miR-34, nuclei and caspase counts (AID 1347080;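 active means compounds whose cell count with miR-34 switched on is under 0.7 times the count with it off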). As to conditions: A549 miR-34 inducible, Hoechst nuclei count, 48 h.
The nature of assay [8]: modifiers of HSF1 nuclear foci, imaging, Selleck Cancer Library (AID 1347162; in the data active means plate-normalised HSF1 focus index below about 0.46). Conditions: human cells, at 10 µM; SSMD: measured here: HSF1 foci SSMD mean; cell count: measured here: cell number; plate-normalised HSF1 focus index: stronger effect = lower value.
Assay [9] in a line: survival rescue of mitochondrial mutant cells in low glucose, primary screen, MELAS cybrids, Rieske KO mouse fibroblasts, CellTiter-Glo (AID 1508586;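 active means mean z-score across replicates of 1.96 or higher in either the MELAS or the Rieske mutant cell line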;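 further: z relative to plate mean and SD of compound and empty wells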).
The nature of assay [10]: ovarian cancer cell viability with rucaparib, profiling panel, oncology-focused library, rucaparib conditional (AID 1508598). Conditions: patient-derived ovarian cancer cells, CellTiter-Glo viability, 144 h, stronger effect = lower value.
The nature of assay [11]: JHH-DIPG-1 glioma cell viability, MIPE5.0 library, CellTiter-Glo luminescence, qHTS (AID 1347067; cut-off not given, nearly all actives have AC50 up to about 26 µM;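 further: cells exposed to compound for 48 hours before readout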). As to conditions: JHH-DIPG-1 glioma viability, CellTiter-Glo ATP luminescence.

The text below walks through data of PubChem BioAssay.

The structures appear in SMILES notation. Records with an inconclusive call do not appear. Calls of active or inactive are those of the source.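 How the source made its calls, unless noted: active means normalized viability below 100% at a tested concentration; inactive means the rest.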

Turning to `CS(=O)(=O)N1CCN(Cc2cc3nc(-c4cccc5[nH]ncc45)nc(N4CCOCC4)c3s2)CC1`, the AC50 – broadly, the midpoint of the concentration-response curve, whichever way the signal moves – was 1.18 µM (active) in assay [1]; 5.26 µM (active) in assay [2]; 0.166 µM (active) in assay [3]; 1.32 µM (active) in assay [4]; 0.661 µM (active) in assay [5]. In addition, the IC50 (usually the concentration at which inhibition is half-maximal) in assay [6] was 4.17 µM (active). The fold change is 0.864 (inactive) in assay [7] (stronger effect = lower value, cell number ratio, induced over uninduced) and 0.859 in assay [7] (measured here: relative caspase fold change +Dox/-Dox). The cell count in [7] (measured here: total cells with miR-34 induction, stronger effect = lower value) is 1360; in assay [7] (measured here: total cells without miR-34 induction) it was 1570; in assay [8], 6530. Further, the SSMD in assay [8] was -1.97. In addition, the plate-normalised HSF1 focus index in assay [8] is 0.899 (inactive). Moreover, the z-score in [9] (MELAS cybrid survival, CellTiter-Glo 48 h, stronger effect = higher value) is 3.74 (active); in assay [9] (Rieske KO mouse fibroblast survival, CellTiter-Glo 72 h) it was 1. For the same compound, the viability (usually a read-out of living cells in per cent, often relative to untreated cells) in assay [10] (at 0.000305 µM, OCI-C5x cells, with rucaparib 10 µM, 100% = cells with rucaparib alone) is 111% (inactive); in assay [10] (at 0.000305 µM, OCI-C5x cells, without rucaparib) it was 127% (inactive); in [10] (at 0.000305 µM, OCI-P5x cells, with rucaparib 20 µM, 100% = cells with rucaparib alone), 98.9% (active); in assay [10] (at 0.000305 µM, OCI-P5x cells, without rucaparib) it was 94.9% (active); in assay [10] (at 0.00122 µM, OCI-C5x cells, with rucaparib 10 µM, 100% = cells with rucaparib alone), 121% (inactive); in assay [10] (at 0.00122 µM, OCI-C5x cells, without rucaparib), 119% (inactive). Besides, the viability in assay [10] (at 0.00122 µM, OCI-P5x cells, with rucaparib 20 µM, 100% = cells with rucaparib alone) was 98.2% (active); in [10] (at 0.00122 µM, OCI-P5x cells, without rucaparib), 92.1% (active); in assay [10] (at 0.00488 µM, OCI-C5x cells, with rucaparib 10 µM, 100% = cells with rucaparib alone) it was 109% (inactive); in assay [10] (at 0.00488 µM, OCI-C5x cells, without rucaparib), 120% (inactive); in assay [10] (at 0.00488 µM, OCI-P5x cells, with rucaparib 20 µM, 100% = cells with rucaparib alone), 94.4% (active); in [10] (at 0.00488 µM, OCI-P5x cells, without rucaparib) it was 93.2% (active). In addition, the viability in [10] (at 0.0195 µM, OCI-C5x cells, with rucaparib 10 µM, 100% = cells with rucaparib alone) was 111% (inactive); in [10] (at 0.0195 µM, OCI-C5x cells, without rucaparib), 118% (inactive); in assay [10] (at 0.0195 µM, OCI-P5x cells, with rucaparib 20 µM, 100% = cells with rucaparib alone) it was 96.3% (active); in [10] (at 0.0195 µM, OCI-P5x cells, without rucaparib) it was 87.5% (active); in [10] (at 0.0781 µM, OCI-C5x cells, with rucaparib 10 µM, 100% = cells with rucaparib alone), 114% (inactive); in assay [10] (at 0.0781 µM, OCI-C5x cells, without rucaparib) it was 108% (inactive). In addition, the viability was 92.7% (active) in assay [10] (at 0.0781 µM, OCI-P5x cells, with rucaparib 20 µM, 100% = cells with rucaparib alone); 88.1% (active) in assay [10] (at 0.0781 µM, OCI-P5x cells, without rucaparib); 105% (inactive) in assay [10] (at 0.313 µM, OCI-C5x cells, with rucaparib 10 µM, 100% = cells with rucaparib alone); 107% (inactive) in [10] (at 0.313 µM, OCI-C5x cells, without rucaparib); 72.6% (active) in assay [10] (at 0.313 µM, OCI-P5x cells, with rucaparib 20 µM, 100% = cells with rucaparib alone); 78.2% (active) in assay [10] (at 0.313 µM, OCI-P5x cells, without rucaparib). The viability in [10] (at 1.25 µM, OCI-C5x cells, with rucaparib 10 µM, 100% = cells with rucaparib alone) was 125% (inactive); in assay [10] (at 1.25 µM, OCI-C5x cells, without rucaparib) it was 123% (inactive); in assay [10] (at 1.25 µM, OCI-P5x cells, with rucaparib 20 µM, 100% = cells with rucaparib alone), 82.3% (active); in [10] (at 1.25 µM, OCI-P5x cells, without rucaparib) it was 82.1% (active); in assay [10] (at 5 µM, OCI-C5x cells, with rucaparib 10 µM, 100% = cells with rucaparib alone) it was 114% (inactive); in assay [10] (at 5 µM, OCI-C5x cells, without rucaparib), 120% (inactive). Moreover, the viability is 54.2% (active) in assay [10] (at 5 µM, OCI-P5x cells, with rucaparib 20 µM, 100% = cells with rucaparib alone) and 70.8% (active) in assay [10] (at 5 µM, OCI-P5x cells, without rucaparib).
As to `N#CC(c1ccnc(NCCc2cccnc2)n1)c1nc2ccccc2s1` (centres undefined), the AC50 was 11.8 µM (active) in assay [1], 13.2 µM (active) in assay [3], 11.8 µM (active) in assay [5] and 18.6 µM (active) in [11]. Besides, the call in [2] and in assay [6] was inactive.
`NC(=O)c1c(OCc2c(F)cc(Br)cc2F)nsc1NC(=O)NCCCCN1CCCC1`: the AC50 in [1] was 4.68 µM (active); in assay [2], 6.62 µM (active); in assay [4], 3.32 µM (active); in [5] it was 3.32 µM (active); in [11], 18.6 µM (active). In [6], the IC50 was 23.5 µM (active).
